Test results published in PubChem BioAssay (NCATS).
Several values for one entry are separate records, joined by “and”; a condition that tells them apart may be missing. Identical values can stand only once. Inconclusive results are not listed. Activity calls are given as the source filed them. Unless noted, calls come from the whole dose curve; as a rule, active = well fitted curve in the direction sought with a large enough effect; inconclusive = small, poorly fitted or top-dose-only effect, or another doubt; inactive = no such curve, though single readings can be large; an effect the other way counts as inactive or inconclusive.

What was measured:
[1] = Cell Viability - HUV-EC-C (AID 542);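 note: cells exposed to compound for 40 hours; nearly all actives have a fitted effect of over 35% in size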; note: potency is the fitted concentration of half-maximal effect
Outline: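 Decrease in cellular ATP, quantified by luciferase luminescence, reflects toxicity in normal human vascular endothelial HUV-EC-C cells given compound for 40 hr in complete culture medium. Values are AC50s from concentration-response curves.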

[2] = Cell Viability - H-4-II-E (AID 543);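 note: cells exposed to compound for 40 hours; nearly all actives have a fitted effect of over 35% in size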; note: potency is the fitted concentration of half-maximal effect
Outline: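 Here, cytotoxicity is measured in the rat hepatoma line H-4-II-E as loss of intracellular ATP after 40 hr compound treatment, detected by luciferase luminescence.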

[3] = Cell Viability - SH-SY5Y (AID 544); settings: SH-SY5Y neuroblastoma cell viability; viability change, negative = cytotoxic: at 92.2 µM (top of the series);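 note: cells exposed to compound for 40 hours; nearly all actives have a fitted effect of over 55% in size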; note: potency is the fitted concentration of half-maximal effect;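 for viability change, negative = cytotoxic: 0% = DMSO alone and -100% = 100 µM tamoxifen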
Outline: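 Cytotoxicity is scored as a concentration-dependent fall in intracellular ATP in human SH-SY5Y cells treated 40 hr in complete culture medium. Potency is expressed as AC50 from a Hill equation fit.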

[4] = Cellular Toxicity (caspase-3) SHSY5Y (AID 657); note: potency is the fitted concentration of half-maximal effect
Outline: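 Luminescent caspase-3/7 readout (aminoluciferin release) in SH-SY5Y cells after 16 h compound exposure in complete medium. Activity scaled between DMSO basal and 10 uM staurosporine as 100%; concentration-response fitted to Hill equation for AC50.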

[5] = Cellular Toxicity (caspase-3) Renal Proximal Tubule (AID 667); settings: renal proximal tubule cells; at 91.7 µM (top of the series) unless noted;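 note: cells exposed to compound for 16 hours at 37 °C before detection; 0% = DMSO basal and 100% = 10 µM staurosporine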
Outline: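 Luminescent caspase 3/7 signal from peptide-aminoluciferin cleavage measures apoptosis in freshly isolated rat kidney proximal tubule cells after 16 h compound exposure. Concentration-response data are normalized to DMSO and 10 uM staurosporine, and AC50 values come from Hill equation fits.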

[6] = Cell Viability - LYMP2-001 (AID 921); note: nearly all actives have a fitted effect of over 70% in size; note: potency is the fitted concentration of half-maximal effect
Outline: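 CellTiter-Glo luminescence (intracellular ATP) after 24 hr compound exposure at 37 C, 2500 lymphoblastoid cells/well in complete medium. AC50 fitted with standard Hill equation; tetraoctylammonium bromide positive control.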

[7] = Cell Viability - LYMP1-002 - Assay at 16 hr (AID 948); note: potency is the fitted concentration of half-maximal effect
Outline: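 LYMP1-002 human lymphoblastoid cells, 2500/well; 5 hr 37 C; cpd 16 hr 37 C; CellTiter-Glo 30 min RT; luminescence (ATP). Concentration-response, Hill-fit AC50. Pos ctrl tetraoctylammonium bromide.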

[8] = MultiTox-Fluor Cytotoxicity Assay - LYMP1-003 - Dead Cells (AID 961); note: nearly all actives have a fitted effect of over 70% in size; note: potency is the fitted concentration of half-maximal effect
Outline: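 Dead-cell protease release, detected as bis-AAF-R110 fluorescence at 485/520 nm, was measured in LYMP1-003 cells after 16 h compound treatment at 37 C. AC50 values came from Hill-modeled qHTS curves normalized to DMSO (0%) and 15 uM tetraoctylammonium bromide (100%).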

[9] = Cell Viability - LYMP1-003 - Assay at 40 hr (AID 964); note: nearly all actives have a fitted effect of over 60% in size; note: potency is the fitted concentration of half-maximal effect
Outline: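 This qHTS cytotoxicity screen treats human lymphoblastoid cells (LYMP1-003) with compounds for 40 hr and quantifies cellular ATP via luciferase luminescence.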

[10] = Cell Viability - LYMP2-005 (AID 967); note: potency is the fitted concentration of half-maximal effect
Outline: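 Steps: seed 2500 LYMP2-005 cells/well, incubate 5 h at 37 C, add compound, incubate 24 h at 37 C, add CellTiter-Glo, wait 30 min at RT, read luminescence. Concentration-response data fitted to Hill equation for AC50.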

[11] = Cell Viability - LYMP2-009 (AID 968); note: nearly all actives have a fitted effect of over 55% in size; note: potency is the fitted concentration of half-maximal effect
[12] = Cell Viability - LYMP2-011 (AID 969);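 note: cells exposed to compound for 24 hours; nearly all actives have a fitted effect of over 60% in size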; note: potency is the fitted concentration of half-maximal effect;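 for viability change, negative = cytotoxic: 0% = DMSO only and full inhibition = 92 µM tetraoctylammonium bromide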
Outline: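 Acute toxicity is scored as a concentration-dependent drop in intracellular ATP of a human lymphoblastoid line after 24 hr treatment. Values are AC50s modeled with the Hill equation.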

[13] = Cell Viability - LYMP2-017 (AID 972);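 note: cells exposed to compound for 24 hours at 37 °C; nearly all actives have a fitted effect of over 55% in size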; note: potency is the fitted concentration of half-maximal effect
Outline: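 Steps: plate 2500 lymphoblastoid cells per well; incubate 5 hr at 37 C; add compound across a concentration series and incubate 24 hr at 37 C; add CellTiter-Glo and read luminescence after 30 min at room temperature; fit Hill curves for AC50.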

[14] = Cell Viability - LYMP2-019 (AID 973); note: nearly all actives have a fitted effect of over 55% in size; note: potency is the fitted concentration of half-maximal effect
Outline: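 Cells plated at 2500/well and allowed 5 hr at 37 C before compound addition. After 24 hr incubation, CellTiter-Glo reagent was added, plates sat 30 min at room temperature, and luminescence was recorded.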

[15] = Cell Viability - LYMP2-023 (AID 975); note: potency is the fitted concentration of half-maximal effect
Outline: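 Concentration-dependent drop in intracellular ATP measures acute cytotoxicity in a human lymphoblastoid line treated for 24 hours in complete culture medium. AC50 values are taken from Hill-equation fits of qHTS data.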

[16] = Cell Viability - LYMP2-008 (AID 980); note: nearly all actives have a fitted effect of over 60% in size; note: potency is the fitted concentration of half-maximal effect
Outline: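 Acute cytotoxicity is scored as concentration-dependent loss of cellular ATP in a human lymphoblastoid line after 24 hr treatment at 37 C. ATP is quantified by luciferase luminescence.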

[17] = Cell Viability - LYMP1-002 - Assay at 24 hr (AID 993); note: potency is the fitted concentration of half-maximal effect
Outline: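 qHTS, LYMP1-002 lymphoblastoid, 24 h cpd, 37 C, CellTiter-Glo ATP luminescence; AC50 via Hill eq.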

[18] = Cell Viability - LYMP1-002 - Assay at 40 hr (AID 994); note: nearly all actives have a fitted effect of over 60% in size; note: potency is the fitted concentration of half-maximal effect;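 for viability change, negative = cytotoxic: 0% = DMSO only and full inhibition = 92 µM tetraoctylammonium bromide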
Outline: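 Viability in the human lymphoblastoid line was measured as intracellular ATP via CellTiter-Glo after 40 hr compound exposure. Tetraoctylammonium bromide served as positive control.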

[19] = qHTS assay for small molecule agonists of the antioxidant response element (ARE) signaling pathway measured by Nrf2-dependant transcriptional activity - cell viability counter screen (AID 720653; active = well fitted curve in the direction sought with a large enough effect in the repeat runs; an effect the other way counts as inactive or inconclusive; note: potency is the fitted concentration of half-maximal effect; for max response: % is set by controls: 0 for no effect and ±100 for the full control effect); settings: ARE-bla HepG2 viability, CellTiter-Glo ATP luminescence, 16 h; max response: hits give low values
Outline: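 ARE-bla HepG2 cells (2,000/well) rested 5 hrs at 37C/5% CO2, then exposed to compounds in DMSO for 16 hrs. Viability was read in the same wells as intracellular ATP by luminescence, 30 min at room temperature after reagent addition.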

[20] = qHTS assay for cell viability of HEK293 cells (AID 743288); settings: ATP luminescence (CellTiter-Glo), 18 h; max response: hits give low values; note: nearly all actives have a fitted effect of over 50% in size; note: potency is the fitted concentration of half-maximal effect; for max response: % is set by controls: 0 for no effect and ±100 for the full control effect
Outline: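 Environmental chemicals tested in qHTS format against parental HEK293 cells; 18 h treatment, 37 C; read-out ATP luminescence (CellTiter-Glo), 30 min RT development.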

C[C@@H]1CC[C@@]2(OC1)O[C@H]1[C@@H](O)[C@H]3[C@@H]4CC[C@H]5C[C@@H](O[C@@H]6O[C@H](CO)[C@H](O[C@@H]7O[C@H](CO)[C@@H](O)[C@H](O[C@@H]8OC[C@@H](O)[C@H](O)[C@H]8O)[C@H]7O[C@@H]7O[C@H](CO)[C@@H](O)[C@H](O[C@@H]8O[C@H](CO)[C@@H](O)[C@H](O)[C@H]8O)[C@H]7O)[C@H](O)[C@H]6O)[C@H](O)C[C@]5(C)[C@H]4CC[C@]3(C)[C@H]1[C@@H]2C
active: Potency [1] 25.1 µM | Potency [2] 20 µM | Potency [3] 15.8 µM | Potency [6] 10 µM | Potency [7] 10 µM | Potency [8] 10 µM | Potency [9] 7.94 µM | Potency [10] 15.8 µM | Potency [11] 12.6 µM | Potency [12] 20 µM | Potency [13] 25.1 µM | Potency [14] 12.6 µM | Potency [15] 25.1 µM | Potency [16] 20 µM | Potency [17] 7.94 µM | Potency [18] 7.94 µM | Potency [19] 17.8 µM | Potency [20] 25.1 µM
inactive: Potency [4] | caspase-3 activation [5] -2.38%

OC(c1ccc(Cl)cc1)(c1ccc(Cl)cc1)C(Cl)(Cl)Cl
inactive: Potency [1] | Potency [2] | Potency [3] | Potency [4] | caspase-3 activation [5] 1.02% | Potency [6] | Potency [7] | Potency [8] | Potency [9] | Potency [10] | Potency [11] | Potency [12] | Potency [13] | Potency [14] | Potency [15] | Potency [16] | Potency [17] | Potency [18] | max response [20] 0.684% and -14.8%

CC(=O)[O-].CC(=O)[O-].O.O.[Cd+2]
inactive: Potency [1] | Potency [4] | caspase-3 activation [5] -14.3% [at 91.7 µM, primary cells freshly taken from rat, solvent-only wells 0%, staurosporine 100%] | Potency [7] | Potency [13] | Potency [14] | Potency [15] | Potency [17] | Potency [18]
active: Potency [2] 2.51 µM | Potency [10] 31.6 µM | Potency [16] 50.1 µM | Potency [19] 10 µM

CC(C)CC(C)Nc1ccc(Nc2ccccc2)cc1 (centres undefined)
active: Potency [1] 25.1 µM | Potency [2] 50.1 µM | Potency [3] 25.1 µM | Potency [6] 15.8 µM | Potency [7] 50.1 µM | Potency [8] 50.1 µM | Potency [9] 31.6 µM | Potency [10] 31.6 µM | Potency [12] 50.1 µM | Potency [13] 50.1 µM | Potency [14] 39.8 µM | Potency [15] 50.1 µM | Potency [16] 39.8 µM | Potency [17] 39.8 µM | Potency [18] 31.6 µM
inactive: Potency [4] | max response [19] -3.35% | max response [20] -21.7%

Clc1ccc(C(c2ccc(Cl)cc2)C(Cl)Cl)cc1
inactive: Potency [1] | Potency [6] | Potency [10] | Potency [11] | Potency [12] | Potency [13] | Potency [14] | Potency [15] | Potency [16] | max response [19] -1.77% and -12.4%
active: Potency [3] 31.6 µM | Potency [4] 50.1 µM | caspase-3 activation [5] 152% | Potency [9] 79.4 µM | Potency [18] 50.1 µM

N#CC(Cl)Cl
inactive: Potency [1] | Potency [2] | Potency [3] | Potency [4] | caspase-3 activation [5] -4.27% [at 91.7 µM, primary cells freshly taken from rat, solvent-only wells 0%, staurosporine 100%] | Potency [7] | Potency [8] | Potency [9] | Potency [10] | Potency [17] | Potency [18]
active: Potency [6] 10 µM | Potency [11] 15.8 µM | Potency [12] 20 µM | Potency [13] 39.8 µM | Potency [14] 15.8 µM | Potency [15] 25.1 µM | Potency [16] 12.6 µM | Potency [20] 14.1 µM
